Results taken from the supplement of paper PMC6555819.

system: VDR:RXRa (NR concentration 270 nM, RXRa partner concentration 90 nM); assay: PBM binding z-score (relative to random genomic background probes); higher = stronger binding; sequences stand for … in GC…GCGATTGACAGCGTAGAATGAAGG
Procedure: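 Protein-binding microarray (Agilent 4x180K custom design, double-stranded 60-nt probes: 5' GC cap, 34-nt variable region, 24-nt constant primer region; full probe sequence given). Purified or IVT nuclear receptor:RXRα heterodimers (3:1 NR:RXRα, mostly 270:90 nM) or homodimers were incubated for 1 h in PBS with 2% milk and no ligand, then detected with Alexa488 antibodies. Fluorescence from o1-orientation probes (~5 replicates averaged) was converted to z-scores against 500 random hg19 background probes. Variable regions are seed direct-repeat (DR0–DR5) sites, all their single-nucleotide variants and half-site ablations.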

| Sequence | PBM binding z-score |
| --- | --- |
| ACAAACAGGTGAGTGAAGGTAACTCAGCTGGACG | -0.124 |
| TGTCAAACTTCAAAGGTAACGTAAGTATCCACAC | 0.41 |
| GCTAGTTGGTCAGTAAAAAGTCACACACCGGTCG | 0.0507 |
| TCAGACAGGTGGAGGTAACTCAGGTACGCAGTCG | 0.574 |
| TCTTCTAGATCAATAGAGGTTAAGAAAGTGCGCT | 1.94 |
| CGAACTAGGTCATCCAGGACAATGAATACATTGA | 4.99 |
| CGTCCAAGGGCATAGGAGGTCAGTGAAGACAGAT | 3.99 |
| TCTGCTAGGTCAGCTGGTCAGCTAACGAGCTGCC | 0.12 |
| TCGGCTAGGTCAGTTGGTCAGCTAACGAGCTGCC | 0.16 |
| CAAACTAGGTCACCGGAAGGTCAACGTCCGCATG | 5.72 |
| CCGACTGGGGGAAAGGTTACCATACTCAGTACGA | 1.79 |
| ATATGTAGGTTATCGGGTTATTCAGTTTGCGCAT | 3.47 |
| TCTTGTAGGTCAAGCAGGTTAAGAAAGCCTGAGT | 5.16 |
| ATGTGTAGGTTAGCTGGGGTCATTCAGACTAGGC | 6.24 |
| CGAACTAGGTCAGAACGGGACAGTGAAGGATGAT | 0.281 |
| CCTTACGGGTCACTGACAGGTTATGGCATTTGGA | 3.75 |
| CCAGACAGGTGACAGGTAACTCAGTCTGGTACGC | -0.206 |
| CTCGAAAGGTCGGTTGATGTGAGTATACGGATAA | 1.17 |
| CTACCAAGGTGAACAAGGGCGTTGATTACTATTC | 4.73 |
| GCGAGCAGGCCATTTGGGTCACTCAATGACGGGC | 0.881 |

| Sequence | PBM binding z-score |
| --- | --- |
| GGAACGACGGCAAGTTGATAGCAGAGTTTGATGG | -0.532 |
| ACTATTAGTTGACTTAGGACAACCGATACGACGC | 0.499 |
| ATTTGTAGGTTAGCTGGGGTCATTCAGACTAGGC | 6.42 |
| CAAACTAGGTCTAGGTCAAAGTCGGTTTGTGCCA | 1.84 |
| AGAATGAGGTTATACGTAGATCAGGGATGAAAGT | 1.47 |
| TAGCCTAGGTCATGGGCCAGTATCCCACGCGAAC | 1.76 |
| ATAGACAGGTGAGTGAAGGTAACTCAGCTGGACG | 0.0461 |
| CCTCGGAGGACAGTAGGTCAGAGCTGTCCGCTTT | -0.11 |
| TCTGCTAGGTCAGTTGATCAGCTAACGAGCTGCC | 0.135 |
| ATCGCTAGGTAACAAGTTCAGTGAAAGAGAGGAC | 1.42 |
| CGTCCCAGGTCATAGGAGGTCAGTGAAGACAGAT | 6.01 |
| CCTTACGGGGCAAGGTTATAGCACGGGTGGTACG | 0.0431 |
| GCTCGGAGGACAAAGTCAGAGCTTTGTCCGTAGA | -0.556 |
| GCGACTGGGGCAAAGCAGGTTATCATAAGGTTGG | 0.334 |
| AGAACGAGGGCACGCTGAGTTGGTAGCAGAGTAG | 1.34 |
| TAGCCTAGGTCAGGTCGGGCCAGTATACGCTATA | 1.03 |
| ATATGTAGGTTAATGGTCATTCAGGTTGGTTCGC | 1.32 |
| TCATATAGGTAAATGCTAAGTGAAAGTCCGATCT | 0.987 |
| CCGAGTAGATTATGGGGCATTCAGGCAACGGTGA | -0.214 |
| CGTCCAAGGTCAATGCTAGGTCGGTGAAAGCATT | 4.11 |
